Results as given in PubChem BioAssay (EPA / NIEHS).
The source made the active and inactive calls. How the source made its calls: active means hit-call score of the fitted dose curve at least 0.9, where 1 is the maximum; inactive means score below 0.9.

Key:
[1] = read-out: Transforming growth factor beta 1 (TGFb1), TGFB1 (gene 7040); assay: BSK_KF3CT_TGFb1: BioMAP Diversity Plus: KF3CT Assay for Transforming growth factor beta 1 (TGFb1) Biomarker Activity (AID 2283072); details: primary human keratinocytes with fibroblasts; actives raise or lower the signal
Method in brief: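 Primary human skin cells (keratinocytes, foreskin fibroblasts) were co-cultured, exposed to test chemical and sampled at 24 h. TGF-b1 levels were measured by ELISA and fitted bidirectionally relative to DMSO.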

[2] = read-out: C-C motif chemokine 2 (Homo sapiens) (UniProt P13500); assay: BSK_KF3CT_MCP1: BioMAP Diversity Plus: KF3CT Assay for Monocyte Chemoattractant Protein 1 (MCP1/CCL2) Biomarker Activity (AID 2283073); details: primary human keratinocytes with fibroblasts; actives raise or lower the signal
Method in brief: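 Human keratinocyte–foreskin fibroblast co-culture; MCP-1 measured by ELISA 24 h after dosing. Bidirectional fit vs DMSO; cytotoxicity tracked by SRB total protein in parallel cultures.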

[3] = read-out: Matrix Metallopeptidase 9 (MMP9), MMP9 (gene 4318); assay: BSK_KF3CT_MMP9: BioMAP Diversity Plus: KF3CT Assay for Matrix Metallopeptidase 9 (MMP9) Biomarker Activity (AID 2283074); details: primary human keratinocytes with fibroblasts; actives raise or lower the signal
Method in brief: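 Human keratinocyte/foreskin fibroblast co-culture; compound added; 24 h; MMP-9 by ELISA; bidirectional fit vs DMSO baseline.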

[4] = read-out: urokinase plasminogen activator (uPA), PLAU (gene 5328); assay: BSK_KF3CT_uPA: BioMAP Diversity Plus: KF3CT Assay for urokinase plasminogen activator (uPA) Biomarker Activity (AID 2283075); details: primary human keratinocytes with fibroblasts; actives raise or lower the signal
Method in brief: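 ELISA readout of uPA, analyzed for signal gain or loss relative to DMSO, from a human primary keratinocyte–foreskin fibroblast co-culture measured 24 h after chemical treatment.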

[5] = read-out: CD40, CD40 (gene 958); assay: BSK_LPS_CD40: BioMAP Diversity Plus: LPS Assay for CD40 Biomarker Activity (AID 2283076); details: primary human HUVEC with PBMC; actives raise or lower the signal
Method in brief: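 HUVEC plus PBMC co-culture stimulated with LPS; CD40 quantified by ELISA 24 h after compound dosing. Fitting was bidirectional relative to DMSO. SRB staining of parallel cultures flagged overt cytotoxicity.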

[6] = read-out: E-selectin (Homo sapiens) (UniProt P16581); assay: BSK_LPS_Eselectin: BioMAP Diversity Plus: LPS Assay for Eselectin Biomarker Activity (AID 2283077); details: primary human HUVEC with PBMC; actives raise or lower the signal
Method in brief: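 Human umbilical vein endothelial cells co-cultured with PBMC under LPS stimulation; cell-surface E-selectin measured by ELISA 24 h after dosing. Change in either direction versus DMSO, with SRB total-protein staining in parallel cultures for cytotoxicity.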

[7] = read-out: Interleukin-8 (IL8), CXCL8 (gene 3576); assay: BSK_LPS_IL8: BioMAP Diversity Plus: LPS Assay for Interleukin-8 (IL8) Biomarker Activity (AID 2283078); details: primary human HUVEC with PBMC; actives raise or lower the signal
Method in brief: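 Human umbilical vein endothelial cells co-cultured with PBMC, LPS-stimulated, exposed to compound for 24 h. IL-8 quantified by ELISA; fitted in both directions against DMSO, with SRB total-protein staining of parallel cultures for cytotoxicity.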

[8] = BSK_LPS_SRB: Viability Assessment in the BioMAP Diversity Plus: LPS Assay (AID 2283079); details: primary human HUVEC with PBMC;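 further: total protein by sulforhodamine B absorbance as a cytotoxicity measure; measured one day after compound addition; fitted in both directions against DMSO so loss or gain of signal counts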
Method in brief: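 Co-culture of human umbilical vein endothelial cells and PBMC, read 24 h after dosing. Total protein by 0.1% SRB staining after 10% TCA fixation, absorbance at 560 nm; bidirectional fit against DMSO.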

[9] = read-out: Interleukin-1 alpha (IL1a), IL1A (gene 3552); assay: BSK_LPS_IL1a: BioMAP Diversity Plus: LPS Assay for Interleukin-1 alpha (IL1a) Biomarker Activity (AID 2283080); details: primary human HUVEC with PBMC; actives raise or lower the signal
Method in brief: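 Human umbilical vein endothelial cells co-cultured with PBMC and stimulated with LPS; IL-1a measured by ELISA 24 h after dosing. Bidirectional fitting against DMSO; cytotoxicity checked by SRB staining in parallel cultures.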

[10] = read-out: Monocyte Chemoattractant Protein-1 (MCP1), CCL2 (gene 6347); assay: BSK_LPS_MCP1: BioMAP Diversity Plus: LPS Assay for Monocyte Chemoattractant Protein-1 (MCP1) Biomarker Activity (AID 2283081); details: primary human HUVEC with PBMC; actives raise or lower the signal
Method in brief: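 Human umbilical vein endothelial cells co-cultured with PBMC, LPS-stimulated; secreted MCP-1 measured by ELISA 24 h after compound addition. Bidirectional curve fitting against DMSO baseline; SRB total-protein staining in parallel cultures for cytotoxicity.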

[11] = read-out: Macrophage colony-stimulating factor (MCSF), CSF1 (gene 1435); assay: BSK_LPS_MCSF: BioMAP Diversity Plus: LPS Assay for Macrophage colony-stimulating factor (MCSF) Biomarker Activity (AID 2283083); details: primary human HUVEC with PBMC; actives raise or lower the signal
Method in brief: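 HUVEC–PBMC co-culture, M-CSF measured by ELISA 24 h after chemical dosing. Fitted in both directions relative to DMSO as negative control; overt cytotoxicity assessed by SRB total-protein staining in parallel cultures.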

[12] = read-out: Tissue Factor, F3 (gene 2152); assay: BSK_LPS_TissueFactor: BioMAP Diversity Plus: LPS Assay for Tissue Factor Biomarker Activity (AID 2283084); details: primary human HUVEC with PBMC; actives raise or lower the signal
Method in brief: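 Human umbilical vein endothelial cells co-cultured with PBMC were dosed with compound. Cell-surface CD142 was measured by ELISA 24 h later. Activity was fitted bidirectionally against DMSO, with SRB total-protein staining in parallel cultures for cytotoxicity.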

[13] = read-out: Tumor necrosis factor (Homo sapiens) (UniProt P01375); assay: BSK_LPS_TNFa: BioMAP Diversity Plus: LPS Assay for Tumour Necrosis Factor alpha (TNFa) Biomarker Activity (AID 2283085); details: primary human HUVEC with PBMC; actives raise or lower the signal
Method in brief: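 Read-out is ELISA of TNFa in primary human endothelial cell–PBMC co-cultures at 24 h after compound. Activity in either direction was fitted against DMSO.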

[14] = read-out: Vascular cell adhesion molecule 1 (VCAM1), VCAM1 (gene 7412); assay: BSK_LPS_VCAM1: BioMAP Diversity Plus: LPS Assay for Vascular cell adhesion molecule 1 (VCAM1) Biomarker Activity (AID 2283086); details: primary human HUVEC with PBMC; actives raise or lower the signal
Method in brief: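 HUVEC + PBMC co-culture, LPS system; compound 24 h; VCAM-1 by ELISA; bidirectional fit vs DMSO control; parallel SRB (0.1%, TCA-fixed, 560 nm) for cytotoxicity.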

[15] = read-out: CD38, CD38 (gene 952); assay: BSK_SAg_CD38: BioMAP Diversity Plus: SAg Assay for CD38 Biomarker Activity (AID 2283087); details: primary human HUVEC with PBMC; actives raise or lower the signal
Method in brief: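 Human HUVEC plus PBMC co-culture stimulated with superantigen; CD38 measured by ELISA 24 h after chemical dosing. Fluorescence read-out, bidirectional fit against DMSO; cytotoxicity tracked in parallel by SRB and Alamar Blue.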

[16] = read-out: CD40, CD40 (gene 958); assay: BSK_SAg_CD40: BioMAP Diversity Plus: SAg Assay for CD40 Biomarker Activity (AID 2283088); details: primary human HUVEC with PBMC; actives raise or lower the signal
Method in brief: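 HUVEC plus PBMC co-culture, superantigen-activated, with CD40 read by ELISA 24 h after dosing. Curves fitted in both directions against DMSO. Overt cytotoxicity checked by parallel SRB total-protein staining.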

[17] = read-out: CD69, CD69 (gene 969); assay: BSK_SAg_CD69: BioMAP Diversity Plus: SAg Assay for CD69 Biomarker Activity (AID 2283089); details: primary human HUVEC with PBMC; actives raise or lower the signal;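 on AC50: cell surface CD69 protein quantified by ELISA with fluorescence detection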
Method in brief: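 HUVEC co-cultured with PBMC were dosed with chemical, and CD69 was measured by ELISA with fluorescence read-out 24 h later. Bidirectional curve fitting used DMSO as negative control and activity baseline.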

[18] = read-out: Monocyte Chemoattractant Protein-1 (MCP1), CCL2 (gene 6347); assay: BSK_SAg_MCP1: BioMAP Diversity Plus: SAg Assay for Monocyte Chemoattractant Protein-1 (MCP1) Biomarker Activity (AID 2283090); details: primary human HUVEC with PBMC; actives raise or lower the signal
Method in brief: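 MCP-1 levels in the endothelial–PBMC SAg co-culture were quantified by ELISA at 24 h post-dosing; both increases and decreases versus DMSO scored. Cytotoxicity monitored by SRB total protein in parallel cultures.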

[19] = read-out: E-selectin (Homo sapiens) (UniProt P16581); assay: BSK_SAg_Eselectin: BioMAP Diversity Plus: SAg Assay for Eselectin Biomarker Activity (AID 2283091); details: primary human HUVEC with PBMC; actives raise or lower the signal
Method in brief: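 Human umbilical vein endothelial cells co-cultured with peripheral blood mononuclear cells, SAg system. E-selectin is measured by ELISA 24 h after dosing and fitted bidirectionally against DMSO. Cytotoxicity is checked by SRB staining of parallel cultures.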

[20] = BSK_LPS_PGE2: BioMAP Diversity Plus: LPS Assay for Prostaglandin E2 (PGE2) Biomarker Activity (AID 2283082); details: primary human HUVEC with PBMC; actives raise or lower the signal
Method in brief: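 LPS-activated HUVEC/PBMC co-culture; cmpd dosed, 24 h; PGE2 by ELISA; bidirectional fit vs DMSO; SRB (0.1%, TCA-fixed, 560 nm) in parallel plates for overt cytotox.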

Measured: AC50

E-selectin (Homo sapiens), sequence (P16581 whole entry, looked up): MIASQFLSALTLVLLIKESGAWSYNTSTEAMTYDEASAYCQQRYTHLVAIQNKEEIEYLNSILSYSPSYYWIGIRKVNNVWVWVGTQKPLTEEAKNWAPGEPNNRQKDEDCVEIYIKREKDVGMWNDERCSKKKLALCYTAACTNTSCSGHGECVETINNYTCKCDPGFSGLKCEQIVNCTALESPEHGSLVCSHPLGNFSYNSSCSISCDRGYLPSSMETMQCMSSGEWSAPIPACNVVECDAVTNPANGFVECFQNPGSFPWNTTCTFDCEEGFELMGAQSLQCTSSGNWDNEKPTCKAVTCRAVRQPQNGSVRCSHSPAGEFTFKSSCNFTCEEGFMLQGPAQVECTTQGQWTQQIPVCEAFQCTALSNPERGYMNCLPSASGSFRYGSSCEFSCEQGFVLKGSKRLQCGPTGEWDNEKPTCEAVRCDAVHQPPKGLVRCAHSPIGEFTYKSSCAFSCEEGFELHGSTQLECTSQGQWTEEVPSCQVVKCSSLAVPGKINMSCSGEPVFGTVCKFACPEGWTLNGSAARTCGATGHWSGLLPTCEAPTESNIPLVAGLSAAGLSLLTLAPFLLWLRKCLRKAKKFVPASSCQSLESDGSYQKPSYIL
Tumor necrosis factor (Homo sapiens), sequence (P01375 whole entry, looked up): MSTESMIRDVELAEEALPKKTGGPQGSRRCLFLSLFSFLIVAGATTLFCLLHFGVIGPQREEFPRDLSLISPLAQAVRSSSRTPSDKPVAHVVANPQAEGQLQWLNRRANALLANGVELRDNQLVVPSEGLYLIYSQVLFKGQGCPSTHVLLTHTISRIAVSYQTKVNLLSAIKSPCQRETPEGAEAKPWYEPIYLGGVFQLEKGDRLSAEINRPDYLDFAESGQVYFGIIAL

CCCCCCC(C=O)=Cc1ccccc1
inactive: [1] | [2] | [3] | [4] | [5] | [6] | [10] | [11] | [12]
active: [7] 30.2 µM | [8] 29.3 µM | [9] 33.6 µM | [13] 30.1 µM | [14] 29.7 µM | [15] 33.4 µM | [16] 32 µM | [17] 31 µM | [18] 32 µM | [19] 34.4 µM

CC(C)COC(=O)CCCCC(=O)OCC(C)C
not listed: [14]
inactive: all other assays above

c1ccc2occc2c1
not listed: [20]
inactive: all other assays above

CCCCC(CC)COC(=O)CCCCCCCC(=O)OCC(CC)CCCC (stereo unspecified)
not listed: [14]
inactive: all other assays above
